Compound activity from PubChem BioAssay.
rCAG RNA binder: r(CAG) repeat RNA binding; TO-PRO-1 dye displacement fluorescence; inhibition, % at 3 µM; 1.3% of 370,000 active; AID 651821;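 active means inhibition above the plate cutoff, the mean of all test compounds on that plate plus 3 SD, cut at about 35% in these data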;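 further: higher means more dye released from RNA so lower well fluorescence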
ABHD5 PLIN5 PPI: ABHD5-PLIN5 protein interaction inhibition | inhibition, % at 4 µM | Split G. princeps luciferase complementation, luminescence, 4 h | Q00G26+Q8WTS1 | 0.78% of 360,000 active;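 active means inhibition above the mean inhibition across every tested compound plus 3 SD, cut at about 22% in these data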
PRMT1 FP inh: blocks human protein arginine methyltransferase 1. inhibition, % at 2.79 µM. Q99873. recombinant PRMT1, activity-based probe fluorescence polarization. AID 652257. 1.3% of 370,000 active;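 active means inhibition above about 21% made by adding two undisclosed values, limit read from the data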
UHRF1 binding: blocks human UHRF1 binding to methylated DNA | 0.75% of 370,000 active | inhibition, % at 4.4 µM | UHRF1 binding to methylated oligo, TR-FRET; in the data active means inhibition above about 21%;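 further: UHRF1 SRA domain binding a hemimethylated CpG hairpin DNA probe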
LEDGF integ inh: blocks HIV-1 LEDGF/p75-dependent DNA integration | TR-FRET IN-LEDGF/p75 DNA integration, Eu/Cy5 | inhibition, % at 3.7 µM | 0.64% of 370,000 active | AID 743269;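 active means inhibition above the screen-wide mean plus 3 SD, cut at about 13% in these data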;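 further: signal is the Cy5 over europium emission ratio at 671 and 618 nm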
MBD2 inh: blocks human MBD2 binding to methylated DNA. TR-FRET, MBD2 binding to methylated oligonucleotide. inhibition, % at 4.4 µM. 0.31% of 370,000 active. AID 686964; in the data active means inhibition above about 13%
Target sequence (Q9UBB5 whole entry, looked up): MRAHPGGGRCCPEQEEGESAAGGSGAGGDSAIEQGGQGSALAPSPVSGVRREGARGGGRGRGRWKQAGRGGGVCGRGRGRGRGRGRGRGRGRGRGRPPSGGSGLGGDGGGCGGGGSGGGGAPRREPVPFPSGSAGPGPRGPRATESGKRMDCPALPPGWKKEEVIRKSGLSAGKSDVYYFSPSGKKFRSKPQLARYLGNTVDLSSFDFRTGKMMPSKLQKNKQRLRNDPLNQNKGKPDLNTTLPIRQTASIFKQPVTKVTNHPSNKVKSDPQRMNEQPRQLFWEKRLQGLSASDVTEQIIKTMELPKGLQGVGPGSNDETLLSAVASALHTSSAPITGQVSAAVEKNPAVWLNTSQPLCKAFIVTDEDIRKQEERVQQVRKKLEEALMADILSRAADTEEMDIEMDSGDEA
PRMT1 inh conf: confirmation of human PRMT1 inhibitors. shares compounds with PRMT1 FP inh. recombinant His-PRMT1, activity-based probe fluorescence polarization. inhibition, % at 2.79 µM. 42% of 3,300 active. AID 687036;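 active means mean inhibition across replicates above the hit cutoff derived for the earlier primary screen, cut at about 22% in these data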
A number is an active result. Rows were chosen to be rich in hits. Some 4.1% of all compounds tested hit in one or more screens of this group.

How did O=C(CSc1nc2cc(S(=O)(=O)N3CCOCC3)ccc2o1)NC1CCCc2ccccc21 (centres undefined) do in these assays?
rCAG RNA binder: inactive; ABHD5 PLIN5 PPI: inactive; PRMT1 FP inh: 30; UHRF1 binding: inactive; LEDGF integ inh: inactive; MBD2 inh: inactive; PRMT1 inh conf: 25

Results for COC[C@H]1CCCN1c1ccc2c(c1)O[C@H]1CCN(C1)S2(=O)=O ?
rCAG RNA binder: inactive; PRMT1 FP inh: inactive; UHRF1 binding: inactive; LEDGF integ inh: inactive; MBD2 inh: inactive

What do the screens show for `CN(C(=O)CNC(=O)c1ccccc1OCC(=O)Nc1ccc(I)cc1)c1ccccc1`?
rCAG RNA binder: inactive; PRMT1 FP inh: 31; UHRF1 binding: inactive; LEDGF integ inh: inactive; MBD2 inh: inactive; PRMT1 inh conf: inactive

How did CCN1CCCCC(NC(=O)c2ccc(Cl)cc2Cl)C1=O (centres undefined) do in these assays?
rCAG RNA binder: inactive; PRMT1 FP inh: inactive; UHRF1 binding: inactive; LEDGF integ inh: inactive; MBD2 inh: inactive

How did CCOC(=O)CC1=C(C(=O)OCC)C(c2ccncc2)C(C#N)=C(N)O1 (centres undefined) do in these assays?
rCAG RNA binder: inactive; ABHD5 PLIN5 PPI: inactive; PRMT1 FP inh: inactive; UHRF1 binding: inactive; LEDGF integ inh: inactive; MBD2 inh: inactive

How did Cc1ccc(C2c3sc(=O)[nH]c3SC3C4CC(C5C(=O)N(C(C)C(=O)O)C(=O)C45)C23)cc1 (centres undefined) do in these assays?
rCAG RNA binder: inactive; ABHD5 PLIN5 PPI: inactive; PRMT1 FP inh: 59.1; UHRF1 binding: inactive; LEDGF integ inh: inactive; MBD2 inh: inactive; PRMT1 inh conf: inactive

How did CCN1CCN(C(=S)c2ccc(OC)cc2)CC1 do in these assays?
rCAG RNA binder: inactive; ABHD5 PLIN5 PPI: inactive; PRMT1 FP inh: 48; UHRF1 binding: inactive; LEDGF integ inh: inactive; MBD2 inh: inactive; PRMT1 inh conf: 37

What do the screens show for `CC1CCCC(NC(=O)COC(=O)c2cc(S(=O)(=O)N3CCOCC3)ccc2F)C1C` (centres undefined)?
rCAG RNA binder: inactive; ABHD5 PLIN5 PPI: inactive; PRMT1 FP inh: inactive; UHRF1 binding: inactive; LEDGF integ inh: inactive; MBD2 inh: inactive

What do the screens show for `CN1CCN(NC(=O)CN2C(=O)S/C(=C\c3c(Cl)cccc3Cl)C2=O)CC1`?
rCAG RNA binder: inactive; ABHD5 PLIN5 PPI: inactive; PRMT1 FP inh: 26; UHRF1 binding: inactive; LEDGF integ inh: inactive; MBD2 inh: inactive; PRMT1 inh conf: inactive

What do the screens show for `CC(=O)c1sc2nsc(SCCN3CCCCC3)c2c1N`?
rCAG RNA binder: inactive; ABHD5 PLIN5 PPI: inactive; PRMT1 FP inh: 27; UHRF1 binding: inactive; LEDGF integ inh: inactive; MBD2 inh: inactive; PRMT1 inh conf: inactive

Results for CN(Cc1ccc(F)cc1)C(=O)CN1C(=O)C2(OCCCO2)c2ccccc21 ?
rCAG RNA binder: inactive; PRMT1 FP inh: inactive; UHRF1 binding: inactive; LEDGF integ inh: inactive; MBD2 inh: inactive

Results for CCc1nnc(NS(=O)(=O)c2ccc(NC(=S)NC(=O)/C=C/c3ccc(OC)cc3)cc2)s1 ?
rCAG RNA binder: inactive; ABHD5 PLIN5 PPI: inactive; PRMT1 FP inh: inactive; UHRF1 binding: inactive; LEDGF integ inh: inactive; MBD2 inh: inactive

Results for O=C(COC(=O)Cc1n[nH]c(=O)c2ccccc12)Nc1ccc(Cl)cc1F ?
rCAG RNA binder: inactive; ABHD5 PLIN5 PPI: inactive; PRMT1 FP inh: inactive; UHRF1 binding: inactive; LEDGF integ inh: inactive; MBD2 inh: inactive

How did NCCS do in these assays?
rCAG RNA binder: inactive; ABHD5 PLIN5 PPI: inactive; PRMT1 FP inh: 42; UHRF1 binding: inactive; LEDGF integ inh: inactive; MBD2 inh: inactive; PRMT1 inh conf: 32

What do the screens show for `CCC(C(=O)Nc1ccccc1N1CCCC1)c1cccc(Cl)c1` (centres undefined)?
rCAG RNA binder: inactive; PRMT1 FP inh: inactive; UHRF1 binding: inactive; LEDGF integ inh: inactive; MBD2 inh: inactive

How did Cc1ccc(C(=O)Nc2sc(C)c(C)c2C(=O)c2ccccc2)cc1 do in these assays?
rCAG RNA binder: inactive; ABHD5 PLIN5 PPI: inactive; PRMT1 FP inh: 51; UHRF1 binding: inactive; LEDGF integ inh: inactive; MBD2 inh: inactive; PRMT1 inh conf: inactive

Results for COC(=O)[C@]12CCCCC=C1N(Cc1ccc(OC)cc1)C(=O)[C@@H]2CC(=O)NCc1ccc(OC)c(OC)c1 ?
rCAG RNA binder: inactive; PRMT1 FP inh: inactive; UHRF1 binding: inactive; LEDGF integ inh: inactive; MBD2 inh: inactive

How did CC(C)OCCCNC(=O)C(=O)NCCCOC(C)C do in these assays?
rCAG RNA binder: inactive; ABHD5 PLIN5 PPI: inactive; PRMT1 FP inh: inactive; UHRF1 binding: inactive; LEDGF integ inh: inactive; MBD2 inh: inactive

How did O=C(CCN1CCOCC1)c1ccc(N2CCCCC2)cc1 do in these assays?
rCAG RNA binder: inactive; ABHD5 PLIN5 PPI: inactive; PRMT1 FP inh: 28; UHRF1 binding: inactive; LEDGF integ inh: inactive; MBD2 inh: inactive; PRMT1 inh conf: inactive

What do the screens show for `COC(=O)c1ccc(Cn2cc(C(F)(F)F)ccc2=O)cc1`?
rCAG RNA binder: inactive; ABHD5 PLIN5 PPI: inactive; PRMT1 FP inh: inactive; UHRF1 binding: inactive; LEDGF integ inh: inactive; MBD2 inh: inactive

What do the screens show for `O=C(OCCN1CCN(C2CN(Cc3cn(Cc4ccccc4C(F)(F)F)nn3)S(=O)(=O)C2)CC1)c1cc2ccccc2o1` (centres undefined)?
rCAG RNA binder: inactive; PRMT1 FP inh: inactive; UHRF1 binding: inactive; LEDGF integ inh: inactive; MBD2 inh: inactive

What do the screens show for `O=C1NC(=O)/C(=C\c2ccc(Br)o2)S1`?
rCAG RNA binder: inactive; ABHD5 PLIN5 PPI: inactive; PRMT1 FP inh: 43; UHRF1 binding: 45; LEDGF integ inh: inactive; MBD2 inh: inactive; PRMT1 inh conf: inactive

What do the screens show for `CC(=O)C1=C(C)NC(SCC(=O)Nc2nccs2)=C(C#N)C1c1ccccc1Cl` (centres undefined)?
rCAG RNA binder: inactive; ABHD5 PLIN5 PPI: inactive; PRMT1 FP inh: 26; UHRF1 binding: inactive; LEDGF integ inh: inactive; MBD2 inh: inactive; PRMT1 inh conf: inactive

Results for COc1ccc(CCN(C)C2CC(=O)N(c3ccccc3)C2=O)cc1OC (centres undefined) ?
rCAG RNA binder: inactive; ABHD5 PLIN5 PPI: inactive; PRMT1 FP inh: 46; UHRF1 binding: inactive; LEDGF integ inh: inactive; MBD2 inh: inactive; PRMT1 inh conf: inactive

Results for O=C1c2cccc3c(N4CCCCC4)ccc(c23)C(=O)N1CCO ?
rCAG RNA binder: inactive; ABHD5 PLIN5 PPI: inactive; PRMT1 FP inh: 40.3; UHRF1 binding: inactive; LEDGF integ inh: inactive; MBD2 inh: inactive; PRMT1 inh conf: inactive

Results for CC1=CC(=O)C(C2CCCCC2)=C/C1=N\OS(=O)(=O)c1ccccc1 ?
PRMT1 FP inh: 51; UHRF1 binding: inactive; LEDGF integ inh: inactive; MBD2 inh: inactive; PRMT1 inh conf: inactive

Results for Nc1[nH]c(C(=O)c2ccccc2)c(-c2ccccn2)c1C(=O)c1c[nH]c2ccccc12 ?
rCAG RNA binder: inactive; PRMT1 FP inh: inactive; UHRF1 binding: inactive; LEDGF integ inh: inactive; MBD2 inh: inactive

How did O=C(CSC1=NCCN1)NC(c1ccccc1)c1ccccc1 do in these assays?
rCAG RNA binder: inactive; ABHD5 PLIN5 PPI: inactive; PRMT1 FP inh: 41; UHRF1 binding: inactive; LEDGF integ inh: inactive; MBD2 inh: inactive; PRMT1 inh conf: 26

What do the screens show for `O=C(CSc1ccccc1)NC1=NCCS1`?
rCAG RNA binder: inactive; ABHD5 PLIN5 PPI: inactive; PRMT1 FP inh: inactive; UHRF1 binding: inactive; LEDGF integ inh: inactive; MBD2 inh: inactive
